Laboratory results: PubChem BioAssay (NCATS)
Results filed as inconclusive are left out. Active and inactive are the calls of the source. Unless noted, the call rests on the fitted dose curve; in most records, active means well fitted curve in the direction sought with a large enough effect; inconclusive means small, poorly fitted or top-dose-only effect, or another doubt; inactive means no such curve, though single readings can be large; an effect the other way counts as inactive or inconclusive.

Key:
[1] = target: Ubiquitin carboxyl-terminal hydrolase 1 (Homo sapiens) (UniProt O94782); assay: Inhibitors of USP1/UAF1: Pilot qHTS (AID 504865); settings: purified USP1/UAF1, Ub-rhodamine cleavage fluorescence; series mostly up to 114 µM;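 further: rhodamine fluorescence freed from ubiquitin-rhodamine substrate followed over time; top concentration of the series differs between compounds; on the % scale 0 is the no-effect control and ±100 the full control effect; nearly all actives have a fitted effect of over 35% in size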
Chain of Ubiquitin carboxyl-terminal hydrolase 1 (Homo sapiens) (O94782 whole entry, looked up): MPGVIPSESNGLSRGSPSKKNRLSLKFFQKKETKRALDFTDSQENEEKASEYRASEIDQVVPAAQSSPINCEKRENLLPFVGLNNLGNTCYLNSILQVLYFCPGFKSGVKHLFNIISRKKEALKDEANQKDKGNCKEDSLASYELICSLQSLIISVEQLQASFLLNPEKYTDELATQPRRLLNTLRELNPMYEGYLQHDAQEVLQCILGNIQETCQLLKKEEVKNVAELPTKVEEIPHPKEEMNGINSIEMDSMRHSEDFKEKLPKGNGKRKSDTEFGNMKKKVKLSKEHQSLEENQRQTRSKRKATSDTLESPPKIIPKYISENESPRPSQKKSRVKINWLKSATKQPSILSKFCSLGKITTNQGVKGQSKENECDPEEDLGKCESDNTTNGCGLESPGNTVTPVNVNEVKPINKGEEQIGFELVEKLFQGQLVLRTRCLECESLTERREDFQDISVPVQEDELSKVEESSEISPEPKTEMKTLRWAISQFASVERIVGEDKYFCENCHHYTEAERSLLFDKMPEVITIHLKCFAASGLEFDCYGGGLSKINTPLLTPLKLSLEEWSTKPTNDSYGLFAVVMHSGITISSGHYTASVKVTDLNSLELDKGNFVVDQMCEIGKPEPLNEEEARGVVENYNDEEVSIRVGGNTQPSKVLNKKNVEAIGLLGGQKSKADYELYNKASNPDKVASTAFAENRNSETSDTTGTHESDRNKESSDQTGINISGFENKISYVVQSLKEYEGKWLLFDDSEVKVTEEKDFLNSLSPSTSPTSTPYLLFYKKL
Summary of the method: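 Deubiquitinase activity followed as kinetic rhodamine fluorescence release from 150 nM Ub-Rho. 1 nM USP1/UAF1 with compound, after 15 min room-temperature preincubation, in HEPES pH 7.8 buffer containing TCEP, EDTA, BSA and Tween-20.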

[2] = qHTS for Inhibitors of ATXN expression: Validation (AID 588378); settings: cell-based ATXN2 expression reporter assay, luminescence; series mostly up to 57.1 µM; further: nearly all actives have a fitted effect of over 75% in size; further: potency means the concentration at half of the fitted maximal effect
Summary of the method: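 Luciferase luminescence (Bright-Glo) from an ATXN2-FFLuc HEK293 line after 24 h compound exposure at 37 °C, preceded by a CellTiter-Fluor fluorescence viability read. Serial dilutions of a reference ATXN2 inhibitor and a luciferase inhibitor served as controls.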

[3] = qHTS for Inhibitors of ATXN expression: Validation of Cytotoxic Assay (AID 588349); settings: cytotoxicity counter-screen for ATXN expression inhibitors, cell viability; series mostly up to 57.1 µM;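 further: cells exposed to compound for 72 hr; on the % scale 0 is the no-effect control and ±100 the full control effect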
Summary of the method: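 HEK293, compound dose series, 72 hr / 37 degrees C; viability via CellTiter Glo (intracellular ATP).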

[4] = target: DNA dC->dU-editing enzyme APOBEC-3G (Homo sapiens) (UniProt Q9HC16); assay: qHTS for inhibitors of Vif-A3G interactions: Validation (AID 588379); settings: Vif-A3G protein interaction assay; series mostly up to 46.1 µM; further: 0% is about no effect
Chain of DNA dC->dU-editing enzyme APOBEC-3G (Homo sapiens) (Q9HC16 whole entry, looked up): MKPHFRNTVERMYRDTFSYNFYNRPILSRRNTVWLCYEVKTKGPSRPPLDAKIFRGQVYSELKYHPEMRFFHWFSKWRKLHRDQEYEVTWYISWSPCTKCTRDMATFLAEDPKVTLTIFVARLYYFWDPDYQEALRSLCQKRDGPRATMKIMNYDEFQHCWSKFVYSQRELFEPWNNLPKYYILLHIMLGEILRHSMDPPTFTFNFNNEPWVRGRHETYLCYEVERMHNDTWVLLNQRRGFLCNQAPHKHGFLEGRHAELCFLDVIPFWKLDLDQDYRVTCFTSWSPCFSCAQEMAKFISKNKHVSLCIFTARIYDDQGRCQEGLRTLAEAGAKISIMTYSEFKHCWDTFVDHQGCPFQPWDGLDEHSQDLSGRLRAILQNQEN
Summary of the method: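 HeLa cells stably expressing Vif and A3G-eYFP, 700 cells/well, incubated overnight at 37 deg C, then exposed to compound overnight at 37 deg C. Inhibition of Vif-mediated degradation read as increased yellow fluorescence (Ex 488/Em 500-530) by laser-scanning cytometry.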

[5] = target: Estrogen receptor (Homo sapiens) (UniProt P03372); assay: qHTS assay for small molecule antagonists of estrogen receptor alpha signaling (AID 588513; active means well fitted curve in the direction sought with a large enough effect in the signal ratio, with a control signal flat, not every such curve was filed as active; the % refers to the signal ratio; further: on the % scale 0 is the no-effect control and ±100 the full control effect); settings: ER-alpha-UAS-bla HEK293, beta-lactamase ratio, antagonist mode; series mostly up to 76.9 µM
Chain of Estrogen receptor (Homo sapiens) (P03372 whole entry, looked up): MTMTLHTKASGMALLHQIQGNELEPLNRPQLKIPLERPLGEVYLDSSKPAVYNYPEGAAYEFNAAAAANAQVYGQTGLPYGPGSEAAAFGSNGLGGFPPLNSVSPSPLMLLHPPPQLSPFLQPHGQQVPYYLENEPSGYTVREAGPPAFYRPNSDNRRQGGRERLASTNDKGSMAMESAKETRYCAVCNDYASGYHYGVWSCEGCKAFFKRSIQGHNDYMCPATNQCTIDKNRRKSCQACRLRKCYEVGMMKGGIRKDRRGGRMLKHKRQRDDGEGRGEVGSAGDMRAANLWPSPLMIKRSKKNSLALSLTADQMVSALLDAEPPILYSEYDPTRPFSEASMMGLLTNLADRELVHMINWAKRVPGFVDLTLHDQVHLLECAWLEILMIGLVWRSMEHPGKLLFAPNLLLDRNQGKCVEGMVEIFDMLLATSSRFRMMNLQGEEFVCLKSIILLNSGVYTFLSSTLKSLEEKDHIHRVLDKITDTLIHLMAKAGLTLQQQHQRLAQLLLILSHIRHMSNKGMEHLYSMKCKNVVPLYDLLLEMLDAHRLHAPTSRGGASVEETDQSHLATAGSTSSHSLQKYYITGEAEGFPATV
Summary of the method: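 Antagonist mode: inhibition of 0.5 nM 17-beta-estradiol-driven beta-lactamase reporter in HEK 293 ER-alpha-UAS-bla cells, 18 h at 37C, CCF4 readout after 2 h at RT. Normalised to estradiol and DMSO; titration fitted to Hill.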

[6] = target: Estrogen receptor (Homo sapiens) (UniProt P03372); assay: qHTS assay for small molecule agonists of estrogen receptor alpha signaling (AID 588514; calls by dose curve;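 further: 0% = vehicle only and 100% = reference agonist; nearly all actives have a fitted effect of over 70% in size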); settings: ER-alpha-UAS-bla HEK293, beta-lactamase ratio, 18 h; series mostly up to 76.8 µM
Summary of the method: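 Reporter-gene assay. […] controls beta-lactamase in HEK 293 GripTite cells; after 18 hrs with compound, CCF4 substrate is added for 2 hrs and fluorescence is read.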

[7] = target: Glucocorticoid receptor (Homo sapiens) (UniProt P04150); assay: qHTS assay for small molecule agonists of glucocorticoid receptor signaling (AID 588532; active means well fitted curve in the direction sought with a large enough effect in the signal ratio, with a control signal flat; the % refers to the signal ratio;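 further: 100% = dexamethasone at 0.1 µM and 0% = DMSO only wells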); settings: HeLa MMTV-bla, beta-lactamase ratio, agonist, 18 h; stronger effect = higher value; percent of dexamethasone control, DMSO zero
Chain of Glucocorticoid receptor (Homo sapiens) (P04150 whole entry, looked up): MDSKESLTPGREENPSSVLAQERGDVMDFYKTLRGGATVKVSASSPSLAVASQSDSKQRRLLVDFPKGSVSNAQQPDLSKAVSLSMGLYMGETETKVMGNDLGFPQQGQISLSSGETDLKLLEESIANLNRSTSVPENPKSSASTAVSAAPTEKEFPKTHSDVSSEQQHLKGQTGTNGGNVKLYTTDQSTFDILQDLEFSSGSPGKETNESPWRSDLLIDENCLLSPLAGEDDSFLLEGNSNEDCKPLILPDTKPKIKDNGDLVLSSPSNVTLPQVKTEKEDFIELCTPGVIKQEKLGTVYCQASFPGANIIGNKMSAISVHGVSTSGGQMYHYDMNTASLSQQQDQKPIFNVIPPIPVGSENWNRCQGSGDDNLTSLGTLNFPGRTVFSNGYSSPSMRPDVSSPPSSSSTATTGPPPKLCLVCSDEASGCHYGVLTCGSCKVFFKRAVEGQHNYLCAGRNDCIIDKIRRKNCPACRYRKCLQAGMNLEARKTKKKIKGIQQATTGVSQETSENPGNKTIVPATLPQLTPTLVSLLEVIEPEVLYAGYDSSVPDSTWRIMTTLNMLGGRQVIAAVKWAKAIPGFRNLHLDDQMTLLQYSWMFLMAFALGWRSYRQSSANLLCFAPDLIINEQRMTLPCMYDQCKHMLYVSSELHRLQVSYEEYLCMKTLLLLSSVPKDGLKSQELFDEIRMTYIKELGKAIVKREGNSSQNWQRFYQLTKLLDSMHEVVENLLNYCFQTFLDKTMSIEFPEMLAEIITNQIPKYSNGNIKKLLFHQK
Summary of the method: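 Agonist-mode qHTS: GRE-driven beta-lactamase in HeLa cells exposed 18 h to titrated compounds (up to 92 uM), then CCF4 ratio read after 2 h at RT; Hill-fitted EC50, efficacy relative to 0.1 uM dexamethasone.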

[8] = target: Glucocorticoid receptor (Homo sapiens) (UniProt P04150); assay: qHTS assay for small molecule antagonists of glucocorticoid receptor signaling (AID 588533; active means well fitted inhibition curve with a large enough effect in the signal ratio, with a control signal flat, not every such curve was filed as active; the % refers to the signal ratio;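 further: cells stimulated with 2 nM dexamethasone as agonist; on the % scale 0 is the no-effect control and ±100 the full control effect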); settings: HeLa MMTV-bla, GRE beta-lactamase ratio, antagonist mode, 18 h; series mostly up to 76.8 µM
Summary of the method: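 Antagonist-mode qHTS: compound titrations added to GRE-bla HeLa cells, then dexamethasone 2 nM final; 18 h, 37 C. CCF4 FRET fluorescence normalized to dexamethasone and DMSO; IC50 from Hill fit.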

[9] = target: Peroxisome proliferator-activated receptor gamma (Homo sapiens) (UniProt P37231); assay: qHTS assay for small molecule agonists of peroxisome proliferator-activated receptor gamma signaling (AID 588536; active means well fitted curve in the direction sought with a large enough effect in the signal ratio, with a control signal flat, not every such curve was filed as active; the % refers to the signal ratio;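 further: 0% = DMSO basal wells and 100% = rosiglitazone at 2 µM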); settings: HEK293 PPARg-UAS-bla, beta-lactamase ratio, 16 h, percent of rosiglitazone response, DMSO as zero; series mostly up to 76.7 µM
Chain of Peroxisome proliferator-activated receptor gamma (Homo sapiens) (P37231 whole entry, looked up): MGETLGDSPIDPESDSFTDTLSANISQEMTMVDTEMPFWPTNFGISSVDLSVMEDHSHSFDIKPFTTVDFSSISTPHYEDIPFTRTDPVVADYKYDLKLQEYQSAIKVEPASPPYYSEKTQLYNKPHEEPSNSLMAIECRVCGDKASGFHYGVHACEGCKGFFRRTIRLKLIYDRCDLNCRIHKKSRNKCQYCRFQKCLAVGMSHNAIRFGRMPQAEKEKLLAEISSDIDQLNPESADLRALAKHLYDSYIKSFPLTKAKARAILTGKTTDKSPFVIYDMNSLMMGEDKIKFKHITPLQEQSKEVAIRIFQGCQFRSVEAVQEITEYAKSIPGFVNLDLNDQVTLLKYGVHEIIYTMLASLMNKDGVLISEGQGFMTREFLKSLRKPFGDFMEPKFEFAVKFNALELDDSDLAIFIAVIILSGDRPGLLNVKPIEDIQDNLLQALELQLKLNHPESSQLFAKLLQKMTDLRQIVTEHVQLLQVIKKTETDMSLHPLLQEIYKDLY
Summary of the method: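 PPAR-gamma-UAS-bla HEK293 cells in medium with 1% charcoal/dextran-treated FBS were exposed to compounds for 16 h at 37 C. Beta-lactamase activity was read with CCF4 substrate (405 nm excitation, 460/530 nm emission).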

[10] = target: Vitamin D3 receptor (Homo sapiens) (UniProt P11473); assay: qHTS assay for small molecule agonists of vitamin D receptor signaling (AID 588543; calls by dose curve;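 further: 0% = DMSO basal and 100% = reference agonist control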); settings: HEK293T VDR-UAS-bla, beta-lactamase ratio, 16 h; series mostly up to 76.8 µM
Chain of Vitamin D3 receptor (Homo sapiens) (P11473 whole entry, looked up): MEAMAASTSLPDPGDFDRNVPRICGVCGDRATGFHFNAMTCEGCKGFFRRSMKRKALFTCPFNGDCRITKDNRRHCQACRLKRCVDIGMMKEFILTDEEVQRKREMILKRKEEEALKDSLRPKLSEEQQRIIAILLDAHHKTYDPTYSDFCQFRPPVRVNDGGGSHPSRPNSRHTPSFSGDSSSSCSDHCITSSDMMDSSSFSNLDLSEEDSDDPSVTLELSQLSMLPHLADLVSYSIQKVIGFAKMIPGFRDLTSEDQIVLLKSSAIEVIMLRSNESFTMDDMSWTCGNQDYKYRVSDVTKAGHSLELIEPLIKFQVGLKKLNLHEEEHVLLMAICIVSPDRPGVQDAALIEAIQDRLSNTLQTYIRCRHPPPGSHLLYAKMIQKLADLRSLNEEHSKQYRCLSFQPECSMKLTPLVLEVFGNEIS
Summary of the method: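 Agonist-mode beta-lactamase reporter: HEK293T VDR-UAS-bla cells in charcoal-stripped 2% FBS, compound series 16 h 37 C, CCF4 2 h RT. EC50 from Hill fit, scaled against DMSO and 50 nM calcitriol control.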

[11] = qHTS assay for small molecule agonists of retinoid X receptor alpha signaling (AID 588544; calls by dose curve;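 on activation: 0% = DMSO basal wells and 100% = reference agonist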); settings: HEK293T RXRa-UAS-bla, beta-lactamase reporter, 18 h; 530 nm emission
[12] = target: Retinoic acid receptor RXR-alpha (Homo sapiens) (UniProt P19793); assay: as above; settings: HEK293T RXRa-UAS-bla, beta-lactamase reporter, 18 h; series mostly up to 76.7 µM
Chain of Retinoic acid receptor RXR-alpha (Homo sapiens) (P19793 whole entry, looked up): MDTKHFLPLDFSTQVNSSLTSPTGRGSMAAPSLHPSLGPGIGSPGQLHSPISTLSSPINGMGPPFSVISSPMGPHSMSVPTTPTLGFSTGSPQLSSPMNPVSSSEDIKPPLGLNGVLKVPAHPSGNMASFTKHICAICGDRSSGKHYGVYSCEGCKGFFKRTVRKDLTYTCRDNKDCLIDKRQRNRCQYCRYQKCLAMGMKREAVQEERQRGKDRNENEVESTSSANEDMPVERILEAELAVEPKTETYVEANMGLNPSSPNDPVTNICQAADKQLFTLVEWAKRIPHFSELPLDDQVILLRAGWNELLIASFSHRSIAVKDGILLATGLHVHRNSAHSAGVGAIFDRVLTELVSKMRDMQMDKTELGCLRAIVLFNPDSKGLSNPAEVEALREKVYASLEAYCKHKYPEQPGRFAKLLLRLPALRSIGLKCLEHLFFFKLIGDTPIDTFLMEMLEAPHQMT

[13] = target: Thyroid hormone receptor beta (Homo sapiens) (UniProt P10828); assay: qHTS assay for small molecule agonists of thyroid hormone receptor beta signaling (AID 588545; calls by dose curve); settings: TR-UAS-bla GripTite HEK 293, beta-lactamase ratio, agonist mode, 18 h, percent of T3 response, DMSO as zero; series mostly up to 76.7 µM
Chain of Thyroid hormone receptor beta (Homo sapiens) (P10828 whole entry, looked up): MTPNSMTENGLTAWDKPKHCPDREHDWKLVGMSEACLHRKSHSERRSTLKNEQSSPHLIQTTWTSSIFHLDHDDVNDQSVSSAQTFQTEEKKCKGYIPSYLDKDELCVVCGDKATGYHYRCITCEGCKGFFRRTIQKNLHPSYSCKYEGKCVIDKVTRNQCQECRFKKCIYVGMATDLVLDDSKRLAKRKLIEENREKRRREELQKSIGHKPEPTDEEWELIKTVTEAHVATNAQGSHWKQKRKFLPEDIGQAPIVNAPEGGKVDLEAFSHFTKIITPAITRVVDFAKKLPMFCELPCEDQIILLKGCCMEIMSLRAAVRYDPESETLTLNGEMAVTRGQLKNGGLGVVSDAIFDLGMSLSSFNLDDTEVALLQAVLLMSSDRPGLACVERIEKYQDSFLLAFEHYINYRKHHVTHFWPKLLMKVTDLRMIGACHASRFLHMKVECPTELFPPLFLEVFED
Summary of the method: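 Agonist activity was read as beta-lactamase CCF4 fluorescence (405 ex, 460/530 em), scaled between DMSO (0%) and 10 nM T3 (100%), then Hill-fitted for EC50 and efficacy. HEK 293 TR-UAS-bla cells in 2% charcoal/dextran FBS medium were exposed 18 h at 37 C.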

CC(Cc1ccc(OCC(=O)O)cc1)NCC(O)c1cccc(Cl)c1 (stereo not given)
inactive: Potency [1] | Potency [2]

NCCc1c[nH]c2ccc(C(N)=O)cc12
inactive: Potency [1] | Potency [3] | outcome [4]

C[C@@H]1O[C@@H](O[C@H]2C[C@@H](O)[C@]3(CO)[C@@H]4C(CC[C@]3(O)C2)[C@@]2(O)CC[C@H]([C@@H]3COC(=O)C3)[C@@]2(C)C[C@H]4O)[C@H](O)[C@H](O)[C@H]1O (stereo not given in full)
inactive: Potency [1]
active: Potency [2] 1780 nM

CN1CCC(c2c[nH]c3ccc(O)cc23)CC1
inactive: Potency [1] | Potency [3] | outcome [4]

CCCN(CCC)[C@@H]1CCc2cccc(O)c2C1
inactive: Potency [1] | Potency [3] | Potency [2] | outcome [4]

O=[N+]([O-])c1cc(O)c(O)c([N+](=O)[O-])c1
inactive: Potency [1] | Potency [2] | outcome [4]

NC(=O)COc1c(F)cc(SCCNS(=O)(=O)c2ccccc2)cc1F
inactive: Potency [1] | Potency [2]

CO[C@H]1CC=C2CCN3CCC4=C(CC(=O)OC4)[C@]23C1
inactive: Potency [1] | Potency [3] | Potency [2]

NC(=O)CI
inactive: Potency [1] | Potency [3] | Potency [2]

C#CCN[C@H](C)Cc1ccccc1
inactive: Potency [1] | Potency [3] | Potency [2]

NNC(N)=O
-3.29%: max response [11]
inactive: Potency [1] | Potency [3] | Potency [2] | Potency [5] | Potency [6] | activation [7] -1.3% | Potency [8] | outcome [9] | outcome [10] | Potency [12] | outcome [13]

OCc1cnc[nH]1
inactive: Potency [1] | Potency [3] | Potency [2]

Cc1[nH]c2ccc(O)cc2c1CCN
inactive: Potency [1] | Potency [3] | Potency [2] | outcome [4]

NCC(O)c1cc(O)c(O)cc1F (stereo not given)
inactive: Potency [1] | Potency [3] | Potency [2]
